# Experimental data reported in ChEMBL document CHEMBL3988442, “University of Dundee, Small-Polar-MMV Screening Library” (2021).
# How the values were obtained:
# [1] = target: T1, Aspartate--tRNA(Asp/Asn) ligase (Mycobacterium tuberculosis (strain ATCC 25618 / H37Rv)) (UniProt P9WFW3); experiment: Assay for Asp RNA synthetase-1 from Mycobacterium tuberculosis; assay type: functional; parameters: scale not given: direction of the effect not stated beside the values; conditions: 30 µM; note: in the data most compounds retested in dose-response had high values
# T1 sequence (whole entry): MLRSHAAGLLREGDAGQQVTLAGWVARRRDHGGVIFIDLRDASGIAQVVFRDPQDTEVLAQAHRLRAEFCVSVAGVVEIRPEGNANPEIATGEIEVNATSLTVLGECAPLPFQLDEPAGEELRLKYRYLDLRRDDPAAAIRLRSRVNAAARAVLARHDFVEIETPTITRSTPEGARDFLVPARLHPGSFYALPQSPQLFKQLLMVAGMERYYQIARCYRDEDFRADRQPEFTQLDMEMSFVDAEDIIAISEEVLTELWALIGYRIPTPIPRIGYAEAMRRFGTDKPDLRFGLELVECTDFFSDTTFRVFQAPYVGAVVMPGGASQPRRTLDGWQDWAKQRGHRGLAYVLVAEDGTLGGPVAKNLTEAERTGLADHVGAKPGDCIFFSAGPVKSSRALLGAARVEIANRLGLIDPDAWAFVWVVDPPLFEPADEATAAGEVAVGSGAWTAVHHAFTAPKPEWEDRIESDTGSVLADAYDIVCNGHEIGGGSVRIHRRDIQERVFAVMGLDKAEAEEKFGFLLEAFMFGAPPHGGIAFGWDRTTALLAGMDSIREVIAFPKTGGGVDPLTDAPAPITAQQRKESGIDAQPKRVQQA
# [2] = target: Shiga toxin 2 (Escherichia coli O157:H7) (UniProt P09385+P09386); experiment: E. coli 0.157:H7 Shiga Toxin SOP - stx2 screening assay; assay type: functional; parameters: scale not given: direction of the effect not stated beside the values; conditions: 30 µM
Compound,Percent Effect [1],Percent Effect [2]
CCC(=O)N1CCC(Cc2ccccc2-c2ccccc2)(C(N)=O)C1 (centres undefined),-7.87%,6.14%
CNS(=O)(=O)Cc1ccc(CNC(=O)c2cccc(C)n2)cc1,-1.85%,-5.04%
O=C(c1ccncc1)N1Cc2ccccc2OC2(CCOCC2)C1,-4.33%,-1.88%
FC(F)(F)c1cccc(C2(CNCc3ccncc3)CCOCC2)c1,2.66%,-27.1%
Cc1cc(NC(=O)N(CC2CCOC2)C2CC2)no1 (centres undefined),-10.9%,-2.82%
Cc1cccnc1C(=O)N1CCCC(c2[nH]ncc2S(C)(=O)=O)C1 (centres undefined),3.25%,15.7%
Cn1cnc2c1CCN(Cc1noc(-c3ccccc3)n1)C2,3.96%,12.6%
Cc1ncsc1CN1C[C@@H]2COC[C@]2(COc2ccc(C#N)cn2)C1,-0.365%,-16.3%
CO[C@@H]1CCN(Cc2cnn(C)c2)[C@@H]2CN(Cc3ccco3)C[C@@H]21,-4.07%,-22%
Cc1ccc(C(=O)N2CCCC(NC(=O)C(C)C)C2)c(O)c1 (centres undefined),7%,7.56%
Cc1cnn(CC2CN(Cc3cccc(C(=O)N(C)C)c3)CCO2)c1 (centres undefined),2.43%,-24.4%
Cc1cncc(C2CCCN(C(=O)c3scnc3C)C2)n1 (centres undefined),-4.36%,-1.58%
CCn1ncnc1C(NC(=O)CC1CCN(C(C)C)CC1)C1CC1 (centres undefined),1.82%,-13.7%
CN(C)CCN1C[C@@H]2CN(C(=O)c3ccsc3)C[C@@H]2C1=O,-4.34%,-40.9%
CCOCCCNC(=O)c1ccccc1S(C)(=O)=O,-2.28%,0.226%
CC(C(=O)NCCN1CCCCCC1)n1cncn1 (centres undefined),-4.21%,-27.3%
c1nc2n(n1)CC(NCc1csc(-c3ccsc3)n1)CC2 (centres undefined),-1.92%,-23.2%
O=C(c1cc(C2CC2)on1)N1CC[C@]2(C[C@H](Oc3cccnc3)CO2)C1,6.67%,7.42%
COc1c(CNC2CCN(C(C)(C)C)CC2)c(C(C)C)nn1C,-0.618%,30.9%

Compound,Percent Effect [1],Percent Effect [2]
COc1ccc(CC(=O)NC2(C)CCS(=O)(=O)C2)cc1F (centres undefined),4.95%,-19.1%
CCOCCCNC(=O)c1cc(C(C)C)nc(N2CCCCCC2)n1,1.1%,-56.1%
CCc1nc(CC(=O)N2CCN(c3cnccn3)CC2)cs1,-3.74%,-11.5%
CCn1cc(Br)c(C(=O)NCc2cnn(C)c2)n1,-2.73%,-41.5%
CC(C)=CCN1CCC(c2nccn2Cc2cscn2)CC1,-3.28%,22.8%
Cc1cc(C)n(CC2CN(Cc3nc(-c4ccco4)no3)CCO2)n1 (centres undefined),1.64%,-16.4%
CN(Cc1nnc(-c2ccco2)o1)C1CCCN(c2cccnn2)C1 (centres undefined),0.611%,-78.7%
c1ccc(-c2cnc(CN3CCn4c(nnc4C4CC4)C3)o2)cc1,0.278%,23.8%
COc1ccccc1OCC(=O)NS(=O)(=O)c1cc(F)ccc1F,0.145%,-7.87%
COc1cccc2cc(CNC(C)(C)C(=O)N3CCC(O)CC3)oc12,-1.57%,4.9%
CC(NC(=O)Cn1cccn1)c1ccc2c(c1)OCCCO2 (centres undefined),-2.88%,-69%
CC(Nc1cccc(CN2CCOC2=O)c1)C(=O)Nc1ccccc1F (centres undefined),1.17%,-24.4%
Cn1nc2c(cc1=O)CN(Cc1nc(-c3cccs3)no1)CC2,1.81%,3.81%
Cc1nc(C2CCCN(C(=O)CCCn3cccn3)C2)no1 (centres undefined),-5.28%,-27.3%
O=C(NCCN1CCOCC1)c1cc(-c2ccc3c(c2)CCO3)n[nH]1,2.35%,-67.8%
CCN(CC)C(=O)Cn1ccc2cc(NC(=O)C3CCCO3)ccc21 (centres undefined),-4.41%,-1.75%
O=C1[C@H]2CN(Cc3nccs3)C[C@H]2CN1c1ccsc1,5%,1.38%
Cc1nc(CN2CCN(C(=O)c3ccn(C)c(=O)c3)CC2)cs1,4.03%,-43.8%
CCC1CCCCCN1C(=O)c1nnc2ccccc2c1N (centres undefined),-3.53%,-2.87%

Compound,Percent Effect [1],Percent Effect [2]
COc1ccccc1[C@@H]1CN(C(=O)c2csc(C)n2)C[C@H]1C(=O)O,2.17%,-9.43%
COc1cc(C(=O)NS(=O)(=O)c2cccc(C#N)c2)ccc1C,-2.04%,-1.16%
c1cnn(CC2CCCN2c2ncnc3ccsc23)c1 (centres undefined),3.64%,16.1%
Cc1nc(N)cc(C2CN(C(=O)c3ccn(C)n3)CCO2)n1 (centres undefined),-1.09%,3.51%
CCc1ccccc1-n1nnc(C(=O)O)c1-c1ccccn1,6.47%,-3.21%
CC(C)C(C)NC(=O)Nc1ccc(CS(C)(=O)=O)cc1 (centres undefined),3.12%,-11.6%
CCCc1nc(C(=O)N2CCCn3nc(CCC(=O)O)cc3C2)cs1,-2.6%,15.5%
c1coc(-c2noc(CN3CC(n4cccn4)C3)n2)c1,-3.52%,24.7%
COC1CCN(C(=O)Cc2csc(-c3ncccn3)n2)CC1,-5.19%,12.8%
CN(Cc1cnn(C)c1)C(=O)NC1CCC(O)CC1 (centres undefined),-5.01%,12%
CC(NC(=O)N(C)CCCOc1ccc(F)cc1)c1nncn1C (centres undefined),-2.37%,-11.9%
Cc1ccc(CN2CCc3ncnc(C4CCOC4)c3CC2)s1 (centres undefined),1.05%,-15.3%
CCc1noc(CN2CCN(C(=O)N(C)C)CC2)n1,-1.26%,5.9%
CC(C)NC(=O)Nc1ccc(CNCc2cccc(C#N)c2)cc1,0.232%,-108%
CCc1[nH]ncc1C(=O)N1CCCC(n2cccn2)C1 (centres undefined),-2.98%,3.89%
CN1CCOC(CNCc2coc(-c3ccccc3)n2)C1 (centres undefined),-1.77%,-3.88%
CCc1cc(O)nc(C2CCCN2C(=O)c2cc(C)no2)n1 (centres undefined),7.1%,1.09%
CCn1nnc2c1C(COC)CN(C(=O)COc1ccccc1)C2 (centres undefined),-1.42%,-31.2%
O=C(c1ccc(F)c(F)c1)N1CCCSCC1CN1CCCC1 (centres undefined),3.66%,2.2%
